Bioassay records (PubChem)
A selection: hits, their analogues and other compounds. The true share with any hit is near 2.3%.
Abeta rescue = A-beta toxicity reversal in yeast; yeast expressing A-beta42, growth rescue, OD600, 48 h; response scale: 0% DMSO, 100% iron-clioquinol control; Potency, µM (titrated, usually from 46.1 µM), hits mostly activators; 410,000 tested, 0.063% active; also: potency is read from the fitted curve at half-maximal effect; nearly all actives have a fitted effect of over 55% in size
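Yeast growth medium received pinned compounds, then yeast cells expressing toxic A-beta were added; plates incubated at 30 C for 48 hr. Growth read as absorbance at 600 nm, normalized to DMSO and equimolar FeCl3 plus clioquinol controls.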
TDP-43 yeast inh = rescues yeast growth from TDP-43 toxicity. TDP-43 expressing yeast growth rescue, BacTiter-Glo, 24 h. Potency, µM (titrated, usually from 46.1 µM), for inactives: at the highest dose growth rescue (activation), most hits filed as activators. 410,000 tested, 1.8% active. AID 652104; also: potency is read from the fitted curve at half-maximal effect; % of control where 0% means no effect; nearly all actives have a fitted effect of over 50% in size
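Yeast cells expressing TDP-43 under galactose induction are exposed to compounds for 24 hr at 30 deg C. BacTiter-Glo luminescence measures growth, so protective compounds score as activators.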
MmCpn inh = M. maripaludis TRiC chaperonin inhibition. purified Mm-Cpn ATPase, ADP Transcreener TR-FRET. Potency, µM (series often up to 76.9 µM), without a hit: at the highest dose activity, negative = inhibition, actives largely listed as inhibitors. 330,000 tested, 0.031% active. AID 504842; also: potency is read from the fitted curve at half-maximal effect; % is scaled to controls: 0 for no effect and ±100 for the full control effect; nearly all actives have a fitted effect of over 80% in size
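Eu-cryptate anti-ADP/ADP-d2 competition gives a ratio inversely related to ADP. Enzyme at 25 nM was pre-exposed to compound for 10 min, then given 10 uM ATP for 30 min, 37°C throughout.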
CCT modulator = cytosolic chaperonin activity modulation | purified chaperonin ATPase assay, HTRF ADP detection, 30 min | activity change, % (test concentration not listed), hits read low | AID 651819 | 360,000 tested, 0.3% active; in the data active = activity change below about -30%; also: % is scaled to controls: 0 for no effect and ±100 for the full control effect
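First, chaperonin was dispensed at 40 nM or 20 nM final depending on batch activity. Next, compounds were pinned at 76 uM and ATP added at 10 uM. After 30 min at 37 °C, ADP detection reagents ran 30 min at ambient temperature.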
aSyn yeast inh = rescues yeast growth from alpha-synuclein toxicity | Yeast expressing alpha-synuclein, growth rescue, BacTiter-Glo, 24 h | Potency, µM (highest dose often 46.1 µM), without a hit: at the top dose growth rescue (activation), most hits filed as activators | 370,000 tested, 0.14% active | AID 652106; also: potency is read from the fitted curve at half-maximal effect; % of control where 0% means no effect; nearly all actives have a fitted effect of over 65% in size
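Screening used galactose-induced yeast with toxic alpha-synuclein levels, exposed to compound for 24 hr at 30 deg C. Cell growth, read with BacTiter-Glo luminescence, gave the measured signal.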
FUS yeast rescue = FUS proteinopathy suppression in yeast; S. cerevisiae FUS-expressing, growth rescue, OD600, 24 h; Potency, µM (top dose mostly 76.6 µM), usual class: activators; 390,000 tested, 0.24% active;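 also: potency is read from the fitted curve at half-maximal effect; plate controls were DMSO vehicle for no effect and reference control for full effect; nearly all actives have a fitted effect of over 55% in size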
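Toxicity suppression screen in FUS-yeast. Cells induced with 2% galactose, starting OD 0.005, treated 24hr at 30C with compounds at multiple final concentrations; growth by OD600.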
Numbers without * were called inactive; i = inactive; ? = inconclusive; · = no result given; [ ] = remark or other dose. Unless noted, calls follow the shape of the dose curve; as a rule, active = well fitted curve in the direction sought with a large enough effect; inconclusive = small, poorly fitted or top-dose-only effect, or another doubt; inactive = no such curve, though single readings can be large; an effect the other way counts as inactive or inconclusive.

SMILES	Abeta rescue	TDP-43 yeast inh	MmCpn inh	CCT modulator	aSyn yeast inh	FUS yeast rescue
Cc1cccc(NC(=O)Cc2ccc(-c3ccccc3)cc2)n1	i	11µM*	-4%	-3	-7%	i
Fc1ccc(-c2cc(C(F)(F)F)nc(NCC3CCCO3)n2)cc1 (stereo not given)	i	?	3%	-6	-17%	i
CCC(C)(C)c1ccc(OCCCC[n+]2ccccc2)c(C(C)(C)CC)c1	i	14µM*	2%	0	-34%	i
Cc1ccc(C2=CC(=O)C[C@H](c3ccc(Cl)cc3)C2)cc1	i	16µM*	2%	-1	4%	i
COc1ccc(Cl)cc1C1=CC(=O)C[C@H](c2ccc(F)cc2)C1	i	13µM*	-2%	2	2%	i
Cn1nc(C(=O)N2CCN(c3ccccc3F)CC2)c2c1-c1ccccc1SC2	i	18µM*	·	·	·	i
c1csc(-c2csc(-c3cccs3)n2)c1	i	13µM*	-11%	2	0%	i
C=CCC[C@H](Cc1ccc(F)cc1)C(=O)OC[C@H](Cc1c[nH]c2ccccc12)NC(=O)[C@@H](CC=C)CC(=O)N(CCO)Cc1ccccc1	i	13%	-4%	1	2%	16µM*
O=C(Nc1nc(-c2cccs2)cs1)c1ccc(S(=O)(=O)N2CCCCC2)cc1	i	14%	45µM*	-1	-4%	i
C[C@H]1CCCCO[C@@H](CN(C)S(=O)(=O)c2ccc(Cl)cc2)[C@@H](C)CN([C@@H](C)CO)C(=O)c2cc(NS(=O)(=O)c3ccccc3)ccc2O1	i	0%	·	-1	-1%	i
O=C(CNc1cccc2ccccc12)N/N=C/c1ccc([N+](=O)[O-])o1	i	20µM*	1%	1	19%	i
Clc1ccccc1-c1nc(-c2cccnc2)no1	i	?	·	0	4%	i
COc1ccc(OCC(=O)Nc2cccc(OC)c2)cc1	i	?	0%	-3	-4%	i
CSc1nn(Cc2ccc(Br)cc2)c(N(C(C)=O)C(C)=O)c1S(=O)(=O)c1ccccc1	i	35µM*	·	·	·	i
CC(=O)Nc1c(NC(C)C)c2ccccc2oc1=O	i	-4%	0%	-1	-1%	i
CCc1c(C)sc(NC(=S)Nc2nc(C)cc(C)n2)c1C(=O)OC	i	0%[0.397 µM]	-5%	1	-8%	i
COc1ccc(C(=O)C2(C(=O)NCc3ccccc3)CC(c3ccccn3)=NO2)cc1 (stereo not given)	·	·	·	·	·	i
Cn1nc(-c2ccc(Cl)cc2)c2cc(C(=O)NCC3CCCO3)sc21 (stereo not given)	i	22µM*	-2%	0	?	i
COc1ccc(NC(=O)c2sccc2OS(=O)(=O)N(C)C)cc1	i	-8%	0%	2	2%	i
CCOC(=O)c1nnc(-c2ccccc2)nc1NCc1ccc(Cl)cc1	i	13µM*	-1%	-2	2%	i
O=c1ccc(-c2ccccc2)nn1Cc1ccccc1	i	22µM*	·	-6	-1%	i
CC(C)(C)c1csc(NNC(=O)c2ccc(Cl)cc2)n1	i	-18%	0%	-2	18µM*	?
CCc1cc(SC#N)cc(C)c1NC(=O)CCl	i	?	-1%	-2	13%	i
COc1ccccc1-c1cc(NC=O)c2ncc(-c3cccc(C(C)=O)c3)n2c1	i	18µM*	·	0	4%	i
C(=C/c1nccc2c1[nH]c1ccccc12)/c1ccc2c(c1)OCO2	i	10µM*	-12%	-10	13%	i
SMILES	Abeta rescue	TDP-43 yeast inh	MmCpn inh	CCT modulator	aSyn yeast inh	FUS yeast rescue
CCN=c1scc(C)n1/N=C/c1ccc(O)c(O)c1O	i	-12%	-10%	1	-7%	·
CCOC(=O)CC1(C)NC(=O)c2c(C)sc(C(=O)OCC)c2N1 (stereo not given)	i	6%	-5%	0	11%	·
COc1cc(Cl)c(C)cc1NC(=O)c1cnn(-c2ccc(F)cc2F)c1C1CCN(C(=O)OC(C)(C)C)CC1	i	14%	·	·	·	i
COc1ccc(C(=O)Nc2cc(OC)cc(OC)c2)cc1	i	29%	1%	1	-8%	i
CC(C)CNC(=O)N1CCN(S(=O)(=O)c2ccc3c(ccn3C)c2)CC1	i	28%	·	·	1%	i
O=C(CN1CCN(Cc2ccccc2)CC1)N/N=C\c1ccccc1[N+](=O)[O-]	·	·	·	·	·	i
Clc1ccc(Nc2nc(C3CC3)cs2)cc1	i	14µM*	-4%	-2	2%	i
CC(=O)c1ccccc1OC(=O)c1ccc(-c2ccccc2)cc1	i	25µM*	·	-3	-16%	i
CCSC1=NCCN1C(=O)Cc1ccc(-c2ccccc2)cc1	i	14µM*	-2%	-2	5%	i
O=C(OCCNc1nc(-c2ccccc2)nc2ccccc12)c1cccnc1	i	4%	-1%	2	17%	i
CCOC(=O)c1c(NC(=O)c2ccc(S(=O)(=O)N(C)C3CCCCC3)cc2)sc2c1CCN(C(C)C)C2	i	-11%	·	·	18%	i
CCc1ccc(Cn2c(=O)n(Cc3ccc(C(=O)NCCCOC)cc3)c(=O)c3ccccc32)cc1	·	·	·	·	·	i
COC(=O)C1=C(C(=O)OC)[C@@]2([C@H](Cc3ccc(C)cc3)Nc3ccccc3)C=C[C@@H]1O2	·	·	·	·	·	i
O=S1(=O)c2ccc(N3CCC[C@H]3CO)cc2O[C@@H]2CCN1C2	·	·	·	·	·	i
CCN(C(=O)COc1cc(=O)n(C)c2ccccc12)c1cccc(Cl)c1	i	-9%	0%	-55*	·	i
CC1(C)Cc2ccccc2C(/C(=N\Nc2cccc(Cl)c2)C(N)=O)=N1	i	16µM*	3%	-1	17%	?
O=C(OCc1cn(Cc2cccc(Cl)c2)nn1)N1CCOCC1	·	·	·	·	·	i
COc1ccc(C)cc1NC(=O)c1cn(C)c(=O)c2cc(OC)c(OC)cc12	i	-3%	·	·	·	i
Cc1c(Cl)cccc1NC(=O)c1cnc2sc(N3CCOCC3)nn2c1=O	i	-11%	·	·	·	?
COc1ccc(OC)c(NC(=O)CCN2C(=O)c3cccc([N+](=O)[O-])c3C2=O)c1	i	12%	0%	-2	0%	i
Cc1ccc(S(=O)(=O)NCC(=O)NCc2cc(=O)n(C)c(=O)n2C)cc1C	i	-1%	-16%	-79*	0%	i
CCN(CC(=O)Nc1ccc(NC(C)=O)cc1)C(=O)/C=C/c1cn(-c2ccccc2)nc1-c1ccc(C)cc1	i	16%	1%	-1	3%	32µM*
COc1ccc2nc(CNC(=O)C3CCC(=O)N(CCc4ccccc4)C3)[nH]c2c1 (stereo not given)	i	-3%	-1%	-56*	0%	i
